{"source": "PubChem BioAssay AID504773", "about": "(Broad Institute, 2011)", "target": "Golgi-associated PDZ and coiled-coil motif-containing protein (Homo sapiens) (UniProt Q9HD26)", "assay": "potency against CAL PDZ-peptide interaction – biochemical, fluorescence polarization, Cerulean-tagged CAL PDZ, cherry-picks, dose response (AID 504773)", "conditions": "CAL PDZ-peptide binding, 1 h; series mostly up to 50 µM", "note": "Results with a measured potency or affinity are listed apart. Active and inactive are the calls of the source.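 The calls were made as follows: active = polarization signal falls with dose and the fitted half-maximal concentration is at or below ten times the sample's top valid dose; inconclusive = flat curve at 30 to 70% inhibition, or poor fit; inactive = signal rises, flat within 30%, or potency beyond limit.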"}
{"compound": "COc1ccc(N2CCN(C3CCCN(Cc4ccc(F)cc4)C3)CC2)cc1", "note": "(configuration not stated)", "values": [{"measurement": "outcome", "result": "inactive"}]}
{"compound": "COc1cc(OC)cc(C(=O)N[C@H](C(=O)Nc2nc3ccc(S(C)(=O)=O)cc3s2)C(C)C)c1", "values": [{"measurement": "outcome", "result": "inactive"}]}
{"compound": "COc1ccc(CC(=O)NCC2CCCN(Cc3cccc(SC)c3)C2)cc1", "note": "(configuration not stated)", "values": [{"measurement": "outcome", "result": "inactive"}]}
{"compound": "Cc1ccc(C)c(N(CC(=O)NC(C)(C)C)C(=O)CCC(=O)Nc2nccs2)c1", "values": [{"measurement": "outcome", "result": "inactive"}]}
{"compound": "O=C(NCCN1C(=O)S/C(=C\\c2ccc(Cl)c(Cl)c2)C1=O)C1COc2ccccc2O1", "note": "(configuration not stated)", "values": [{"measurement": "outcome", "result": "inactive"}]}
{"compound": "O=P(O)(COc1ccccc1)COc1ccccc1", "values": [{"measurement": "outcome", "result": "inactive"}]}
{"compound": "O=C(O)c1ccc(Oc2cc(Oc3ccc(C(=O)O)cc3)cc([N+](=O)[O-])c2)cc1", "values": [{"measurement": "outcome", "result": "inactive"}]}
{"compound": "CCOc1ccc(N(CC(=O)N2CCN(Cc3ccccc3)CC2)S(C)(=O)=O)cc1", "values": [{"measurement": "outcome", "result": "inactive"}]}
{"compound": "COc1ccc2ccn(S(=O)(=O)c3ccccc3)c2c1", "values": [{"measurement": "outcome", "result": "inactive"}]}
{"compound": "Cc1cccc(NS(=O)(=O)Cc2ccccc2)c1C", "values": [{"measurement": "outcome", "result": "inactive"}]}
{"compound": "O=C(Nc1ccccc1Cl)Nc1cccnc1Cl", "values": [{"measurement": "outcome", "result": "inactive"}]}
{"compound": "O=C(NCc1cccnc1)c1ccc(Cn2c(=S)[nH]c3ccc(Br)cc3c2=O)cc1", "values": [{"measurement": "outcome", "result": "inactive"}]}
{"compound": "Cc1ccccc1S(=O)(=O)NC(=NCc1ccc(F)cc1)c1ccccc1", "values": [{"measurement": "outcome", "result": "inactive"}]}
{"compound": "NC(=O)c1cc2ccccc2o/c1=N\\NC(=O)c1ccncc1", "values": [{"measurement": "outcome", "result": "inactive"}]}
{"compound": "N#Cc1ccc(CC(=O)c2ccccc2)[nH]c1=O", "values": [{"measurement": "outcome", "result": "inactive"}]}
{"compound": "Cc1nc(Cl)sc1C(=O)Nc1cc(F)cc(F)c1", "values": [{"measurement": "outcome", "result": "inactive"}]}
{"compound": "CC(C)OCCCNC(=O)C1CC(=O)N(CCc2ccc(F)cc2)C1", "note": "(configuration not stated)", "values": [{"measurement": "outcome", "result": "inactive"}]}
{"compound": "CC(C)CNC(=O)CC1Nc2ccccc2NC1=O", "note": "(configuration not stated)", "values": [{"measurement": "outcome", "result": "inactive"}]}
{"compound": "CCCn1nnnc1NCc1cc(Br)ccc1OC", "values": [{"measurement": "outcome", "result": "inactive"}]}
{"compound": "COc1cccc(N2CCN(C(=O)c3ccc(-c4ccccc4)cc3)CC2)c1", "values": [{"measurement": "outcome", "result": "inactive"}]}
{"compound": "O=C(NCc1ccccc1)C1CCCN(c2nc3ccsc3c(=O)s2)C1", "note": "(configuration not stated)", "values": [{"measurement": "outcome", "result": "inactive"}]}
{"compound": "Cc1[nH]c2ccccc2c1C(=O)CSc1nc2ncc(Cl)cc2[nH]1", "values": [{"measurement": "outcome", "result": "inactive"}]}
{"compound": "CCOc1ccccc1N(CC(=O)Nc1cccc2ccccc12)S(C)(=O)=O", "values": [{"measurement": "outcome", "result": "inactive"}]}
{"compound": "Cc1ccc(-n2c(SCC(N)=O)nnc2-c2ccco2)cc1", "values": [{"measurement": "outcome", "result": "inactive"}]}
{"compound": "O=C(Nc1ccc(Cl)cc1)c1ccc(CN2CCc3ccccc3C2)cc1", "values": [{"measurement": "outcome", "result": "inactive"}]}
{"compound": "Nc1ccc(N(CCO)CCO)cc1", "values": [{"measurement": "outcome", "result": "inactive"}]}
{"compound": "O=C(NCc1cccs1)c1cccn2c(=O)c3sccc3nc12", "values": [{"measurement": "outcome", "result": "inactive"}]}
{"compound": "O=C1CN(C(=O)CC2C(=O)NCCN2Cc2ccccc2C(F)(F)F)CCN1", "note": "(configuration not stated)", "values": [{"measurement": "outcome", "result": "inactive"}]}
{"compound": "O=C(COC(=O)c1ccccc1C(=O)N1CCN(c2ccccc2)CC1)NCc1ccccc1", "values": [{"measurement": "outcome", "result": "inactive"}]}
{"compound": "C/C(=N/N1CCN(c2ccccn2)CC1)c1ccc([N+](=O)[O-])cc1", "values": [{"measurement": "outcome", "result": "inactive"}]}
{"compound": "Cc1c(C(=O)OCC(=O)NC(=O)NC2CCCCC2)cccc1[N+](=O)[O-]", "values": [{"measurement": "outcome", "result": "inactive"}]}
{"compound": "CCC(C(=O)NN1C(=O)c2ccccc2C1=O)c1ccccc1", "note": "(configuration not stated)", "values": [{"measurement": "outcome", "result": "inactive"}]}
{"compound": "CS(=O)(=O)N1CCN(C(=O)c2ccc3c(c2)OCCO3)CC1", "values": [{"measurement": "outcome", "result": "inactive"}]}
{"compound": "CCCOc1ccc(S(=O)(=O)Nc2ccccn2)c2ccccc12", "values": [{"measurement": "outcome", "result": "inactive"}]}
{"compound": "CC(C)OC(=O)C1CC(C)(O)C(=O)C(C(=O)OC(C)C)C1c1ccc([N+](=O)[O-])cc1", "note": "(configuration not stated)", "values": [{"measurement": "outcome", "result": "inactive"}]}
{"compound": "O=C(NCc1ccccn1)c1ccc(NS(=O)(=O)c2ccccc2)cc1", "values": [{"measurement": "outcome", "result": "inactive"}]}
{"compound": "CO[C@H]1O[C@H](C)[C@@H](O)C[C@H]1NC(=O)OCc1ccccc1", "values": [{"measurement": "outcome", "result": "inactive"}]}
